Assay outcomes (PubChem BioAssay)
Sampled rows, rich in hits. Any-hit rate of the full collection: about 4.7%.
SKKanGAS inh: SKKanGAS growth inhibition; S. pyogenes SKKanGAS, kanamycin growth, BacTiter-Glo, 6 h; inhibition, % at 7.5 µM; hit rate 1.3% among 300,000; AID 1662;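 active means mean replicate score, as percent of positive control median, at least 50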;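 further: strain carries kanamycin resistance gene driven by streptokinase promoter and grows in 40 µg/ml kanamycin; loss of luminescence reflects streptokinase promoter inhibition or plain growth inhibition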
TIM10 inh: inhibits growth of TIM10 yeast strain | hit rate 1.4% among 330,000 | AID 463195 | inhibition, % at 10 µM | S. cerevisiae TIM10 strain growth, BacTiter-Glo luminescence, 24 h;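 active means inhibition of 40% or more at the single tested concentration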;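 further: wild-type TIM10 isogenic control strain grown at permissive 25 °C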
PfHsp90 yeast 2: inhibits growth of yeast expressing Plasmodium falciparum Hsp90 | inhibition, % at 9.4 µM | hit rate 0.32% among 310,000 | AID 504621 | S. cerevisiae expressing PfHsp90, BacTiter-Glo ATP, 48 h; yeast lacking PDR1 and PDR3 efflux regulators;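 active means every replicate shows inhibition above about 80%, whatever the replicate mean, limit read from the data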
tim23-1 inh: tim23-1 yeast growth inhibition; S. cerevisiae tim23-1 growth, BacTiter-Glo luminescence, 24 h; inhibition, % at 20 µM; hit rate 1.3% among 330,000;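 active means growth inhibition of the mutant yeast at or above 50%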;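 further: temperature-sensitive mutant grown at 25 °C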
EBI2 antag: antagonists of human EBI2 receptor | P32249 | EBI2 beta-arrestin recruitment, luminescence, 7a,25-OHC stimulated | inhibition, % at 5 µM | hit rate 0.81% among 360,000; in the data active means inhibition above about 38%;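 further: enzyme fragment complementation signal reports receptor beta-arrestin coupling in cells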
Target sequence (P32249 whole entry, looked up, the tested form may be a part): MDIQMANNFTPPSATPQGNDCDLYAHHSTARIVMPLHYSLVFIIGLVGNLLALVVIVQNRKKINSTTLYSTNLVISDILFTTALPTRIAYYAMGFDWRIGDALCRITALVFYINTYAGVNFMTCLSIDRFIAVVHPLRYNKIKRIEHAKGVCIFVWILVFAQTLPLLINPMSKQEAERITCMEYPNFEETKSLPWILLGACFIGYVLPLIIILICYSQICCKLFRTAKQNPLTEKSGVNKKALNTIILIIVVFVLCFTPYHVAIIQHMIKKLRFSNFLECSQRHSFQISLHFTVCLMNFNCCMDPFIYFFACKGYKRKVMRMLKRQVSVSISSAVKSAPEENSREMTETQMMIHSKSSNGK
tim10-1 inh: tim10-1 yeast growth inhibition. S. cerevisiae tim10-1 ts strain growth, BacTiter-Glo, 24 h. inhibition, % at 20 µM. hit rate 2.2% among 330,000;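 active means inhibition of at least 40%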;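 further: mutant grown at 25 °C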
EBI2 antag conf: confirmation of human EBI2 receptor antagonists; shares compounds with EBI2 antag; EBI2 beta-arrestin luminescence, 7a,25-OHC antagonism; inhibition, % at 5 µM; hit rate 29% among 2,400; AID 651997;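 active means inhibition of at least 50%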
EBI2 agonist: counter-screen for EBI2 antagonists: EBI2 agonist activity; 2,400 tested, under 10 active; AID 652000; EBI2-expressing cells, agonist mode, luminescence, 60 min; 0% vehicle, 100% 7α,25-dihydroxycholesterol control; shares compounds with EBI2 antag; activation, % at 5 µM;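 active means activation of at least 50%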
bGal counter: beta-galactosidase inhibition counter-screen; shares compounds with EBI2 antag; purified beta-galactosidase, luminescent Galacton Star, 15 min; inhibition, % at 5 µM; hit rate 1% among 2,400; AID 652176;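 active means replicate-average signal at least 3 plate SD below neutral wells, shown as high inhibition, flagging enzyme-inhibiting false positives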;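 further: higher means stronger loss of beta-gal luminescence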
Each line names hits and unclear results; the compound was inactive in the other large screens (follow-up assays come after a bar, where shown).

COc1cc2nc(SCc3c(C)noc3C)n(CCC3=CCCCC3)c(=O)c2cc1OC	EBI2 antag 46.5 | EBI2 antag conf inactive | EBI2 agonist inactive | bGal counter inactive
COc1cc2nc(CN3CCN(S(=O)(=O)c4ccc(C)c(C)c4)CC3)[nH]c(=O)c2cc1OC	EBI2 antag 46.9 | EBI2 antag conf inactive | EBI2 agonist inactive | bGal counter inactive
CCCc1nc2ccc(NC(=O)c3cccs3)cc2c(=O)n1Cc1ccc(Cl)cc1	EBI2 antag 42.8 | EBI2 antag conf inactive | EBI2 agonist inactive | bGal counter inactive
CCCn1c(SCC(=O)Nc2ccccc2N2CCCCC2)nc2c1c(=O)n(C)c(=O)n2C	none
CNC(=O)c1c(NC(=O)c2ccc(S(=O)(=O)N3CCCCC3)cc2)sc2c1CCN(C(C)C)C2	none
CCOC(=O)c1c(NC(=O)C2=C(C)NC(=S)NC2c2ccc(F)cc2F)sc(C)c1C (stereo not drawn)	EBI2 antag 85.6 | EBI2 antag conf inactive | EBI2 agonist inactive | bGal counter inactive
CCCCN(C(=O)c1cc(Cl)nc2ccccc12)c1c(N)n(CCCC)c(=O)[nH]c1=O	none (no result: PfHsp90 yeast 2)
O=C(c1ccc(F)cc1)C1CCN(C(=S)NCC2CCCO2)CC1 (stereo not drawn)	EBI2 antag 51.1 | EBI2 antag conf inactive | EBI2 agonist inactive | bGal counter inactive
O=C(COC(=O)CN1C(=O)c2ccccc2C1=O)NC1CCCC1	none
CCCOc1ccc(/C=C2/C(=O)ON=C2C)cc1OCC	none
FC(F)(F)Oc1ccccc1C(c1nnnn1-c1ccc2c(c1)OCCO2)N1CCN(C/C=C/c2ccccc2)CC1 (stereo not drawn)	EBI2 antag 81 (no result: SKKanGAS inh, TIM10 inh, PfHsp90 yeast 2, tim23-1 inh, tim10-1 inh) | EBI2 antag conf 56 | EBI2 agonist inactive | bGal counter inactive
COc1ccc2c(c1)C=C(CN1CCN(C3CCCC3)C(CCO)C1)CO2 (stereo not drawn)	none
S=c1[nH]nc(-c2cc(-c3ccccc3)n[nH]2)n1/N=C/c1ccccc1	EBI2 antag 51.1 | EBI2 antag conf inactive | EBI2 agonist inactive | bGal counter inactive
CNC(=S)N1CCc2cc(OC)c(OC)cc2C1	none
CC(C)Cc1ccc(-c2cc3nc(NCCc4ccc(S(N)(=O)=O)cc4)ccn3n2)cc1	EBI2 antag 65.6 (no result: SKKanGAS inh, TIM10 inh, PfHsp90 yeast 2, tim23-1 inh, tim10-1 inh) | EBI2 antag conf inactive | EBI2 agonist inactive | bGal counter inactive
C[C@H](NC(=O)c1ccc(C(C)(C)C)cc1)C(=O)N1CCN(C/C=C/c2ccccc2)CC1	EBI2 antag 72.1 (no result: SKKanGAS inh) | EBI2 antag conf 53.8 | EBI2 agonist inactive | bGal counter inactive
CC(C)(C)OC(=O)N1CCN(c2ccc(CNC(=O)c3ccc(Cl)cc3)cc2)CC1	EBI2 antag 59.4 (no result: PfHsp90 yeast 2) | EBI2 antag conf inactive | EBI2 agonist inactive | bGal counter inactive
CC(C)[C@H](N)c1nnc(SC/C=C/c2ccccc2)o1	none
Cc1ccc(Cl)cc1N1CCN(C(=O)CCCn2c(=O)c3cccn3c3cccnc32)CC1	none
COc1ccc(OCC(=O)N2CCN(S(=O)(=O)c3ccccc3[N+](=O)[O-])CC2)cc1	EBI2 antag 83.3 | EBI2 antag conf 60.6 | EBI2 agonist inactive | bGal counter inactive
CCN1CCN(c2ccc(S(=O)(=O)N3CCOCC3)cc2NC(=O)/C=C/c2ccc(C)cc2)CC1	EBI2 antag 94 | EBI2 antag conf 91 | EBI2 agonist inactive | bGal counter inactive
COc1ccc(OCC(=O)N(C)CC2COc3ccccc3O2)cc1 (stereo not drawn)	EBI2 antag 45.5 (no result: SKKanGAS inh) | EBI2 antag conf inactive | EBI2 agonist inactive | bGal counter inactive
CCc1ccc(Nc2n[n+](-c3ccccc3)c(-c3cc(OC)c(OC)cc3Br)s2)cc1	none
CCOCCCNc1ncnc2c1nc1n2CCCC1	none
Cc1ccc(S(=O)(=O)N2CCC(C(=O)N3CCCCCCC3)CC2)cc1C	none (no result: SKKanGAS inh, TIM10 inh, PfHsp90 yeast 2, tim23-1 inh, tim10-1 inh)
CC(C)(C)NC(=O)c1cc([N+](=O)[O-])ccc1N1CCCCC1	EBI2 antag 57.4 (no result: TIM10 inh, tim23-1 inh, tim10-1 inh) | EBI2 antag conf inactive | EBI2 agonist inactive | bGal counter inactive
CC(=O)c1ccc(NC(=S)NC(=O)/C=C/c2ccco2)cc1	none
Cc1cc(Cl)c2oc(C(=O)N3CCN(C(=O)c4ccco4)CC3)c(C)c2c1	SKKanGAS inh inconclusive, EBI2 antag 44 | EBI2 antag conf inactive | EBI2 agonist inactive | bGal counter inactive
CCc1ccc(-c2nc(NC(=S)NC(=O)c3cccs3)sc2C)cc1	none
